Measured values: the supplement of paper PMC6555819

Tests used:
Assay in all cases: PBM binding z-score (relative to random genomic background probes); higher = stronger binding; sequences stand for … in GC…GCGATTGACAGCGTAGAATGAAGG
[1] = tested on: FXR:RXRa (NR concentration 270 nM, RXRa partner concentration 90 nM)
How it was run: (§1)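 Binding z-scores take random background probes as their reference. They come from custom Agilent 4×180K protein-binding microarrays incubated 1 h with ligand-free nuclear receptor dimers, with antibodies against each partner (one per run) detecting binding. Scanned fluorescence was regression-normalized.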

[2] = tested on: LXRa:RXRa (NR concentration 270 nM, RXRa partner concentration 90 nM)
How it was run: as §1

[3] = tested on: LXRa homodimer (NR concentration 270 nM)
How it was run: as §1

[4] = tested on: LXRb:RXRa (NR concentration 270 nM, RXRa partner concentration 90 nM)
How it was run: as §1

[5] = tested on: LXRb homodimer (NR concentration 270 nM)
How it was run: as §1

[6] = tested on: PPARa:RXRa (NR concentration 270 nM, RXRa partner concentration 90 nM)
How it was run: as §1

[7] = tested on: PPARg:RXRa (NR concentration 180 nM, RXRa partner concentration 90 nM)
How it was run: as §1

[8] = tested on: PPARg:RXRa 270nM:90nM, anti-RXR (NR concentration 270 nM, RXRa partner concentration 90 nM)
How it was run: as §1

[9] = tested on: PPARg:RXRa 30nM:10nM, anti-RXR (NR concentration 30 nM, RXRa partner concentration 10 nM)
How it was run: as §1

[10] = tested on: PPARg:RXRa 90nM:30nM, anti-RXR (NR concentration 90 nM, RXRa partner concentration 30 nM)
How it was run: as §1

[11] = tested on: PPARg:RXRa DBDmut IVT, anti-RXR (DBD mutation: RXRa K156A/R161A, NR concentration 270 nM, RXRa partner concentration 90 nM)
How it was run: as §1

[12] = tested on: PPARg:RXRa IVT, anti-PPARg (NR concentration 270 nM, RXRa partner concentration 90 nM)
How it was run: as §1

[13] = tested on: PPARg DBDmut:RXRa IVT, anti-PPARg (DBD mutation: PPARg1 K132A/R137A, NR concentration 270 nM, RXRa partner concentration 90 nM)
How it was run: as §1

[14] = tested on: PPARg DBDmut IVT, anti-PPARg (DBD mutation: PPARg1 K132A/R137A, NR concentration 270 nM)
How it was run: as §1

[15] = tested on: PPARg homodimer (NR concentration 180 nM)
How it was run: as §1

[16] = tested on: PXR:RXRa (NR concentration 270 nM, RXRa partner concentration 90 nM)
How it was run: as §1

[17] = tested on: PXR homodimer (NR concentration 270 nM)
How it was run: as §1

[18] = tested on: RARa:RXR (NR concentration 270 nM, RXRa partner concentration 90 nM)
How it was run: as §1

[19] = tested on: RARa homodimer (NR concentration 270 nM)
How it was run: as §1

[20] = tested on: RARb:RXRa (NR concentration 270 nM, RXRa partner concentration 90 nM)
How it was run: as §1

| Sequence | PBM binding z-score [1] | PBM binding z-score [2] | PBM binding z-score [3] | PBM binding z-score [4] | PBM binding z-score [5] | PBM binding z-score [6] | PBM binding z-score [7] | PBM binding z-score [8] | PBM binding z-score [9] | PBM binding z-score [10] | PBM binding z-score [11] | PBM binding z-score [12] | PBM binding z-score [13] | PBM binding z-score [14] | PBM binding z-score [15] | PBM binding z-score [16] | PBM binding z-score [17] | PBM binding z-score [18] | PBM binding z-score [19] | PBM binding z-score [20] |
| --- | --- | --- | --- | --- | --- | --- | --- | --- | --- | --- | --- | --- | --- | --- | --- | --- | --- | --- | --- | --- |
| ATCGAAAGGTCGTGGGGTGAGTATACAGAAAGGC | 6.2 | 4.88 | 0.955 | 4.76 | 2.35 | 5.78 | 5.25 | 5.38 | 2.16 | 3.9 | 1.35 | 2.93 | 1.62 | 1.78 | 2.39 | 4.24 | 1.2 | 4.98 | 2.03 | 4.47 |
| ACTATTAGTTCAGACGAGGGCAACCGATAGGTTG | 1.07 | 1.31 | 0.305 | 0.453 | 0.271 | 0.817 | 0.621 | 0.191 | -0.0108 | 0.00845 | 0.264 | 0.891 | 0.625 | 0.802 | 0.783 | 3.92 | 2.04 | 0.878 | 0.72 | 2.1 |
| GTACCAAGGTGAATAGGACGTTGATGAGTAGGCG | 0.0663 | -0.214 | 0.103 | -0.344 | -0.664 | 0.537 | 1.07 | 0.126 | 0.338 | 0.55 | 1.26 | 1.93 | 0.467 | 0.284 | 0.583 | -0.246 | -0.00267 | -0.0237 | 0.381 | 1.14 |
| CGAACTAGGTCATCCAGGACATTGAATACATTGA | 4.43 | 2.87 | 1.02 | 2.52 | 0.159 | 5.11 | 7.97 | 6.57 | 4.02 | 5.68 | 8.08 | 8.47 | 4.18 | 1.44 | 2.2 | 2.71 | 3.75 | 2.82 | 1.01 | 3.92 |
| CCTAGCAGGCCAATCTGGGTGACTCAAGGCTTGA | -0.438 | -0.53 | -0.891 | -0.476 | -0.85 | 1.26 | 0.507 | 0.524 | -0.938 | -0.00968 | 2.96 | 3.53 | -0.721 | -0.739 | -0.0827 | -0.581 | -0.777 | 0.391 | -0.515 | 0.0785 |
| GCAGACAGGTGAAACGCAGGAAACTCAGGGTGGC | -0.517 | -0.226 | -0.695 | -0.346 | -1.08 | 0.952 | 0.592 | -0.351 | -0.59 | -0.582 | 0.874 | 0.378 | -0.857 | -0.37 | -0.537 | -0.387 | -0.338 | -0.0101 | -0.25 | 0.527 |
| CCTCGGAGGACAACAGGAGGCCAGAGCTGCCAGA | -0.418 | -0.512 | -0.358 | -1.07 | -0.956 | -0.509 | 0.0998 | -0.942 | -0.765 | -0.807 | -0.393 | -0.707 | -0.633 | -1.31 | -0.602 | -0.549 | -0.283 | -0.45 | -0.398 | 1.07 |
